# Compounds with a hit are over-represented: about 1.7% of the library has one in this group of screens.
# rTrxR1 inhibitor: inhibitors of rat thioredoxin reductase 1 | recombinant rTrxR1, NADPH fluorescence consumption, selenite substrate | actives 1% (n = 390,000) | O89049 | Potency, µM (highest dose often 114 µM), for inactives: at the highest dose activity change, negative = inhibition, most hits filed as inhibitors | AID 588453; note: % is set by controls: 0 for no effect and ±100 for the full control effect; nearly all actives have a fitted effect of over 65% in size
#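 Rat TrxR1 (90 nM in the dispensed reagent) was pre-reduced with 400 uM NADPH for 5 min at room temperature, then incubated with compound for 15 min. After 400 uM selenite was added, NADPH fluorescence (Ex 340/Em 450 nm) was followed for 8 min.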
# Glioma ERSR ind: inducers of ER stress response in human glioma cells; U87-MG GRP78 promoter luciferase reporter, 16 h; Potency, µM, for inactives: at the top dose activation, most hits filed as activators; actives 0.02% (n = 420,000); AID 602332; note: series mostly up to about 76 µM; % of control where 0% means no effect; nearly all actives have a fitted effect of over 35% in size
#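 ERSR induction read as luciferase luminescence (Bright-Glo, 10 min at room temperature) in stably transfected human U87-MG glioma cells exposed to compounds for 16 h, using GRP78 as sensor.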
# TrxR1 substrate: substrates of rat thioredoxin reductase 1. actives 0.01% (n = 390,000). O89049. AID 588456. Potency, µM (titrated, usually from 114 µM), for the others: at the top dose activity change, negative = substrate turnover. purified TrxR1 substrate turnover, NADPH consumption readout; note: % is set by controls: 0 for no effect and ±100 for the full control effect; nearly all actives have a fitted effect of over 50% in size
#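 Rat TrxR1, dispensed at 90 nM, was prereduced with 400 uM NADPH (final) for 5 min at ~22 deg C, then incubated with compound 15 min before 400 uM selenite. A first-read NADPH fluorescence drop versus no-compound background flagged substrates.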
# Anesthetic bind: binds horse apoferritin like a general anesthetic | Potency, µM (doses to about 77.5 µM), without a hit: at the top dose activity change, negative = displacement, hits mostly inhibitors | actives 0.074% (n = 350,000) | AID 485281 | apoferritin/1-aminoanthracene competitive binding, fluorescence | P02791; note: % is set by controls: 0 for no effect and ±100 for the full control effect; nearly all actives have a fitted effect of over 20% in size
# Target sequence (P02791 2-175 limits assumed): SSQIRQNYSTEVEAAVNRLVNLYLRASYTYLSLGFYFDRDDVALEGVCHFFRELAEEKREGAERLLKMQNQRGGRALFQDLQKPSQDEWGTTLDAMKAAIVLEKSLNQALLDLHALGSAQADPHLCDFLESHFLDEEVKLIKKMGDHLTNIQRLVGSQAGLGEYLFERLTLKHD
#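 Steps: apoferritin (10 uM) was premixed with half-saturated 1-AMA in PBS, compounds were pin-transferred, plates stood 10 min at room temperature, fluorescence was read at 380/535 nm, and curves were fitted with a Hill equation.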
# ALOX12 inh: blocks human arachidonate 12S-lipoxygenase; P18054; purified 12hLO, xylenol orange hydroperoxide absorbance; Potency, µM (doses to about 108 µM), without a hit: top-dose activity change, negative = inhibition, actives largely listed as inhibitors; actives 1.1% (n = 580,000); note: % is set by controls: 0 for no effect and ±100 for the full control effect
#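 Purified human 12hLO (150 nM final) in 25 mM Hepes, 0.01% Triton X-100, pH 7.0 was preincubated 15 min at room temperature with compound. Then 40 uM arachidonic acid was added, 30 min. Hydroperoxide was read by Fe-XO absorbance ratio 573/405 nm.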
# mIDH1 inhibitor: inhibitors of human mutant IDH1 R132H; O75874; IDH1-R132H enzyme, NADPH consumption, diaphorase/resazurin fluorescence; Potency, µM (doses to about 76.6 µM), inactives show at the top dose activity change, negative = inhibition, hits mostly inhibitors; actives 0.093% (n = 390,000); AID 602179; note: % is set by controls: 0 for no effect and ±100 for the full control effect; nearly all actives have a fitted effect of over 65% in size
# Target sequence (O75874 whole entry R132H, stated change not applied): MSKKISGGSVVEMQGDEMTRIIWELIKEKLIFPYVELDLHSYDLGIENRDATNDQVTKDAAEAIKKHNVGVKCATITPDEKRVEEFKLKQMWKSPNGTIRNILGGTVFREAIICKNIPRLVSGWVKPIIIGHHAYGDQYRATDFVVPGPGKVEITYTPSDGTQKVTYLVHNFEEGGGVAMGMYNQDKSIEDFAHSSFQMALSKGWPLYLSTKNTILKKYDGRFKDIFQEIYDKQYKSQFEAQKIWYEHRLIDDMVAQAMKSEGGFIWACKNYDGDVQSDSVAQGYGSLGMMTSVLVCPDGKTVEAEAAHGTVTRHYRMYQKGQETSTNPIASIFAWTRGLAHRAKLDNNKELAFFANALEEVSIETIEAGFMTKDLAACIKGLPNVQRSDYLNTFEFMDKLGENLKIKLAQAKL
#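 IDH1-R132H (0.5 ug/mL) preincubated 30 min with compound, then NADPH (0.016 mM) and alpha-KG (2 mM) added; 80 min at RT, pH 7.5. Remaining NADPH coupled via diaphorase/resazurin to fluorescence (540/590 nm); concentration-response curves normalized to no-enzyme control.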
# * hit, by the source's call; ? = inconclusive; · = no result given; [ ] = another dose, or the depositor's remark. Calls come from the whole dose curve; as a rule, active = well fitted curve in the direction sought with a large enough effect; inconclusive = small, poorly fitted or top-dose-only effect, or another doubt; inactive = no such curve, though single readings can be large; an effect the other way counts as inactive or inconclusive. Potency is the fitted concentration of half-maximal effect.
SMILES,rTrxR1 inhibitor,Glioma ERSR ind,TrxR1 substrate,Anesthetic bind,ALOX12 inh,mIDH1 inhibitor
COc1cc(=O)n2c(c1C(=O)Nc1cc(F)ccc1C)CCCC2,·,·,·,·,52%,·
O=C(NCC#Cc1cccc(C(F)(F)F)c1)C1CCCN(C(=O)c2ccc(Cl)cc2)C1 (centres undefined),·,·,·,·,-12%,·
CCc1c(-c2ccc(Cl)cc2)ncn1Cc1cccc(-c2ccccc2)c1,·,·,·,·,8.9µM*,·
CC[C@H](C)[C@H](NC(=O)[C@H](CCC(=O)O)NC(=O)[C@@H](N)CO)C(=O)N[C@@H](CCC(N)=O)C(=O)N[C@@H](CC(C)C)C(=O)N[C@@H](CCSC)C(=O)N[C@@H](Cc1cnc[nH]1)C(=O)N[C@@H](CC(N)=O)C(=O)N[C@@H](CC(C)C)C(=O)NCC(=O)N[C@@H](CCCCN)C(=O)N[C@@H](Cc1cnc[nH]1)C(=O)N[C@@H](CC(C)C)C(=O)N[C@@H](C)C(=O)N[C@@H](CO)C(=O)N[C@H](C(=O)N[C@@H](CCC(=O)O)C(=O)N[C@@H](CCCNC(=N)N)C(=O)N[C@@H](CCSC)C(=O)N[C@@H](CCC(N)=O)C(=O)N[C@@H](Cc1c[nH]c2ccccc12)C(=O)N[C@@H](CC(C)C)C(=O)N[C@@H](CCCNC(=N)N)C(=O)N[C@@H](CCCCN)C(=O)N[C@@H](CCCCN)C(=O)N[C@@H](CC(C)C)C(=O)N[C@@H](CCC(N)=O)C(=O)N[C@@H](CC(=O)O)C(=O)N[C@H](C(=O)N[C@@H](Cc1cnc[nH]1)C(=O)N[C@@H](CC(N)=O)C(=O)N[C@@H](Cc1ccccc1)C(=O)O)C(C)C)C(C)C,·,1%,·,-15%,·,·
COC(=O)C1=C(O)/C(=C\c2ccc(CNS(=O)(=O)c3ccccc3)o2)N=C1C,?,-2%,-8%,-16%,?,0%
CC(C)c1ccc(NC(=O)N[C@H]2CO[C@H]3[C@@H]2OC[C@H]3OCc2ccccc2)cc1,·,·,·,·,-14%[176 µM],·
Cc1ccc(NC(=O)c2cc(S(=O)(=O)N(C)C)ccc2N2CCCC2)cc1F,6%,32µM*,-4%,3%,70%,-1%
O=c1cc(-c2ccc(O)cc2)oc2c(O)c(O)c(O)c(O)c12,16µM*,1%,-15%,-6%,62%,?
O=C1Nc2ccccc2CN(Cc2ccc(Cl)cc2)C12CCNC2 (centres undefined),·,·,·,·,20µM*,·
O=C1CCC2(CCCO2)CCN1Cc1cccc(F)c1C(F)(F)F (centres undefined),·,·,·,·,31%,·
O=C(NCCCN1CCOCC1)c1cccc2c1CCN2C(=O)Nc1ccc(F)cc1,·,·,·,·,7%,·
CC(C)(O)C#Cc1ccc(C(=O)N2CCN(C/C=C/c3ccccc3)CC2)cc1,·,·,·,·,3%,·
CC[C@@]1(c2ccccc2)NC(=O)NC1=O,·,0%,·,-4%,·,·
O=C(O)CCC(=O)c1ccc2c(c1)OCCO2,16%,-3%,2%,-3%,18%,2%
Cc1cc(C)c2c(c1)C1C=CCC1C(c1ccc(S(=O)(=O)N3CCOCC3)cc1)N2 (centres undefined),13%,-4%,-3%,?,10%,3%
O=C1Nc2ccccc2N=C(c2ccccc2)C1Br (centres undefined),-4%[57.1 µM],5%,-1%[57.1 µM],-18%,40µM*,-7%
O=C(CCS(=O)(=O)c1ccc(Br)cc1)Nc1ccccn1,45µM*,1%,0%,-5%,-29%,-2%
COc1ccc(-n2nnnc2S(=O)(=O)CC(=O)N2CCCCC2)cc1,2.2µM*,-13%,9%,-15%,·,4%
O=C1NCc2ccccc2CC12CCN(Cc1ccc(Cl)cc1)C2 (centres undefined),·,·,·,·,22µM*,·
O=C(C1=C(O)C(=O)N(Cc2ccco2)C1c1cccnc1)c1cc2ccccc2o1 (centres undefined),13µM*,4%,-7%,-17%,?,-2%
NNc1cccc2ncccc12,·,·,·,·,3.5µM*,·
COc1ccccc1N1CCN(CCN2C(=O)C3CCCCN3C2=O)CC1 (centres undefined),18%[57.1 µM],-3%,-7%,-3%,13µM*,3%
Cc1ccc(C(=O)NCc2nnc3cc(-c4nc(C5CC5)no4)ccn23)cc1F,·,·,·,·,-6%,·
C/C(=N/Nc1ccc2ccccc2c1)c1ccccc1,·,·,·,·,2µM*,·
NC(=O)c1nn(CC(=O)Nc2ccccc2OC(F)F)c(=O)c2ccccc12,·,·,·,·,-6%,·
SMILES,rTrxR1 inhibitor,Glioma ERSR ind,TrxR1 substrate,Anesthetic bind,ALOX12 inh,mIDH1 inhibitor
COc1ccc(OCc2cn(CC(=O)c3ccc(O)cc3)nn2)cc1,-12%,-2%,-2%,·,?,-4%
COc1ccccc1C1CCN(Cc2ccccc2)CC1,12%,-4%,0%,8%,-2%,-1%
CCOC(=O)C1=C(C)N=c2s/c(=C3\C(=O)Nc4ccccc43)c(=O)n2C1c1ccc2c(c1)OCO2 (centres undefined),?,-1%,7%,-3%,-17%,-8%
Cc1ccc(N=CC=C2OC(C)(C)C(C)(C)O2)cc1,-7%,?,5%,-7%,35µM*,5%
COc1ccc(CCNC(=O)CS(=O)Cc2nc(-c3cccs3)oc2C)cc1OC (centres undefined),40µM*,-6%,3%,-11%,-7%,0%
O=C(Cn1cnc2ccccc2c1=O)OCC(=O)c1ccc2c(c1)OCCO2,2%,-3%,-1%,16µM*,?,4%
Cn1nnnc1SC1CC(=O)N(c2ccccc2)C1=O (centres undefined),18µM*,-3%,12%[57.1 µM],-15%,-6%,-5%
NC(=S)NNc1ccnc2cc(Cl)ccc12,12%[57.1 µM],-8%,-3%,-13%,5.6µM*,-3%
Cc1noc(-c2ccc3c(c2)OCO3)c1C(=O)NCCSCc1ccccc1,·,·,·,·,20µM*,·
COCC(=O)N1CCc2cn(C)c3cccc(c23)C1,·,·,·,·,27%,·
CCn1nc([N+](=O)[O-])c(C(C#N)c2nc3ccccc3n2C)c(Cl)c1=O (centres undefined),?,-4%,-11%,-16%,-17%,4%
Cc1cc(C(=O)NCCc2ccccn2)c2ccccc2n1,·,·,·,·,2%,·
CNC(=S)NNC(=O)CCc1ccccc1,·,·,·,·,4%,·
CCOC(=O)NC1(NCc2ccccc2)Oc2ccccc2O1,32µM*,?,2%[57.1 µM],-11%,-14%,-5%
COc1cc2[nH]c(=S)nc(Nc3ccc(NC(C)=O)cc3)c2cc1OC,10µM*,0%,-2%,-19%,-18%,3%
CC(=O)Nc1ccc(N(C(=O)c2cnccn2)C(C(=O)NC2CCCCC2)c2ccc(F)cc2)cc1 (centres undefined),32%[57.1 µM],1%,11%[57.1 µM],7%,?,6%
CCn1ccnc1C(O)c1ccc(N(C)C)cc1 (centres undefined),40µM*,8%,13%[57.1 µM],-15%,0%,3%
COc1ccc(C2/C(=C(\O)c3ccc(C)cc3)C(=O)C(=O)N2CCCO)cc1 (centres undefined),·,·,·,·,0.56µM*,·
Cc1cc(C)cc(C(=O)NCC(=O)OCc2ncc(-c3ccccc3)o2)c1,·,·,·,·,-2%,·
COc1ccc(NC(=S)Nc2nc(CC(=O)Nc3ccccc3OC)cs2)cc1,1µM*,-2%,0%,2%,?,7%
O=C(CCC(=O)c1cccs1)OCC(=O)c1ccc(Cl)s1,-14%,0%,-4%,28µM*,91%,2%
Cc1oc(=O)c(NC(=O)c2cccc(Cl)c2)cc1C(=O)c1ccccc1,35µM*,9%,3%,-23%,?,0%
Cc1ccc(NC(=S)/N=C(\N)Nc2nc(C)c3cc(C)c(C)cc3n2)cc1C,6%[57.1 µM],-3%,-2%[57.1 µM],-13%,35µM*,-8%
O=C(CC1C=CCC1)NC1CCCc2ccccc21 (centres undefined),·,·,·,·,-28%,·
CCc1cccc(NS(=O)(=O)c2cc(/C=C\c3onc(C)c3NC(C)=O)ccc2C)c1,·,·,·,·,-2%,·
C#Cc1ccc([C@H]2C=C(C(=O)O)O[C@@H](OCc3ccc(CO)cc3)C2)cc1,-4%,-1%,-3%,-5%,45µM*,10%
